Screen size: about 330,000 compounds; about 1,900 (0.58%) were called active. Roughly 4% stayed inconclusive and do not appear here. A selection follows. Measured potencies and affinities stand elsewhere. Unmarked numbers belong to inactive results. Cut-off read from the data, not from the text of the source: inconclusive = inhibition above about 70% without an active follow-up result; inactive = below that.

For orientation: inhibition means the relative decrease from the control value, in per cent.

The test in a line: M. tuberculosis growth inhibition, HTS (AID 449762).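 Note: bacterial growth assessed after seven days of incubation.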 Particulars: M. tuberculosis H37Rv growth inhibition, 7H9 media; at 25 µM; hits give high values.
For `COc1cccc(C2C3=C(N=c4s/c(=C\c5ccccc5O)c(=O)n42)c2ccccc2CC3)c1OC` (configuration not stated), the inhibition is 4.34%.
Then `COc1cccc(C2C3=C(N=c4s/c(=C\c5ccc(O)cc5)c(=O)n42)c2ccccc2CC3)c1OC` (configuration not stated), with 65.1%; and `COc1ccccc1NC(=O)c1ccccc1C(=O)N(C)Cc1ccccc1`, with -2.3%; and `Cc1cc(C)nc(SCC(=O)O)n1`, with 0.26%.
With `O=C(c1ccc2nc[nH]c2c1)N1CCc2ccccc2C1`, the inhibition is -3.52%.
Then `Cc1ccc(NC(=O)CN(C)C(=O)Cn2ncc(Cl)c(Cl)c2=O)cc1`, with 28.7%; and `CCC(=O)Nc1ccc(C(=O)Cn2ncc(Cl)c(Cl)c2=O)cc1`, with -3.99%.
The same measure for `COc1ccc(CCC(=O)NCCCNC(=O)CCc2ccc(OC)cc2)cc1`: 8.41%; for `CCCCc1cc(=O)oc2cc(C)cc(OC(C)C(=O)NC(Cc3c[nH]c4ccc(O)cc34)C(=O)O)c12` (configuration not stated): -11.4%; for `O=C(COC(=O)c1ccccc1Br)Nc1ccc(F)cc1`: 45.4%.
The same measure for `O=C(Nc1ccc(F)cc1)c1cccc(NC(=O)C2C3CC4OC(=O)C2C4C3)c1` (configuration not stated): -6.31%.
`O=C1CC(/C=C/c2ccccc2)=Nc2ccccc2N1`: the inhibition was -1.18%.
Take `O=C1CC(/C=C/c2ccncc2)=Nc2ccccc2N1`: the inhibition is -0.65%.
On to `CCCCNS(=O)(=O)c1ccc(NC(=O)Cc2ccc(OC)cc2)cc1`, for which the inhibition is -0.2%.
Then `O=C(NCCCN1CCOCC1)c1cc(S(=O)(=O)N2CCOCC2)ccc1Cl`, with -0.79%; and `Cc1cc(-n2c(C)c3c(C)nnc(C)c3c2C)ccc1N`, with -1.53%; and `Cc1ccc(-n2c(C)c3c(C)nnc(C)c3c2C)cc1C`, with 39.9%.
Then `COc1cc(NS(C)(=O)=O)c(OC)cc1NC(=O)c1ccccc1`, with -13.2%; and `N#Cc1cccc2c1-c1ccccc1/C2=N/NC(N)=S`, with 11.6%; and `NC(=O)N/N=C1\c2ccccc2-c2c(C(N)=O)cccc21`, with -8.45%.
Then `COc1cccc(C(=O)NCC2CCCN2S(=O)(=O)c2cccs2)c1` (configuration not stated), with -3.52%.
For the molecule `CCOC(=O)CNC(=S)n1ncnc1N`, the inhibition is -5.34%.
Consider `CNC(=S)n1cnc(N)n1`, for which the inhibition was -9.24%.
Then `CCc1nc2nc(C)c(NS(=O)(=O)c3ccc(Br)s3)c(=O)n2[nH]1`, with -4.89%.
Then `CCC1CCCCN1C(=O)c1ccc2c(c1)C(=O)N(c1ccc(C)cc1)C2=O` (configuration not stated), with 7.37%; and `CNC(=S)NC1CC2CCCC(C1)N2Cc1ccc(C)cc1` (configuration not stated), with -9.32%.
The same measure for `CCNC(=S)NC1CC2CCCC(C1)N2Cc1ccc(C)cc1` (configuration not stated): -6.09%; for `CNC(=S)NC1CC2CCC(C1)N2Cc1ccccc1` (configuration not stated): -6.1%.
On to `CCc1ccc(NC(=S)NC2CC3CCCC(C2)N3Cc2ccccc2)cc1` (configuration not stated), for which the inhibition was 9.67%.
Regarding `C/C(N)=C(/C#N)C(=O)COC(=O)CCSc1ccccc1Cl`, the inhibition is -0.73%.
The same measure for `O=C(Nc1ccc(Br)cc1Br)c1cccc2c1C(=O)N(C1CCCCC1)C2`: 10.8%.
The same measure for `CC(C)C[C@H](NC(=O)CCCn1nnc2ccccc2c1=O)C(=O)O`: 7.06%; for `Cc1cc(C)c2c(CC(=O)NNC(=O)c3ccccc3)coc2c1`: -11.5%; for `COc1ccc(N=Nc2ccc3ccccc3c2)c(O)c1`: 53.5%.
The same measure for `COc1cc(N=Nc2ccccc2C(=O)O)ccc1O`: 5.29%; for `Cc1ccnc(NC(=O)c2cc3ccccc3oc2=O)c1`: 45.2%.
For `O=C(Nc1ccccn1)c1cc2ccccc2o1`, the inhibition is 3.67%.
The same measure for `O=C(CN1C(=O)NC2(CCCc3ccccc32)C1=O)NCCc1ccc(F)cc1` (configuration not stated): 1.6%; for `O=C(CSc1ccccc1)N1CCN(c2ccc(F)cc2)CC1`: -5.77%; for `COc1cccc(/C=C/C(=O)OCC(=O)Nc2ccc(N3CCOCC3)cc2)c1OC`: -2.5%.
Then `CC(C)OC(=O)CSc1nnc(CNc2nc(-c3ccccc3)cs2)n1C`, with 0.34%; and `COC(=O)CSc1nnc(CNc2nc(-c3ccccc3)cs2)n1C`, with -7.67%; and `COC(=O)[C@H](CC(C)C)NS(=O)(=O)N[C@@H](CC(C)C)C(=O)OC`, with -8.61%.
`COC(=O)c1c(NC(=O)C(=O)N2CCCCC2)sc2c1CC(C)(C)OC2`: the inhibition was 5.56%.
Then `CC1(C)Cc2c(sc(NC(=O)C(=O)N3CCCC3)c2C(=O)O)CO1`, with 1.82%; and `COc1ccc2ccc3c(c2c1)N=CC1(O3)N(C)c2ccccc2C1(C)C` (configuration not stated), with -4.4%; and `COc1ccc(N2CCN(C(=O)COCC(=O)O)CC2)cc1`, with -6.23%.
The same measure for `COc1ccc(C(=O)NCCS(=O)(=O)N2CCN(C(=O)c3ccco3)CC2)cc1`: -5.88%; for `COc1ccc(C(=O)CSc2n[nH]c(=O)[nH]c2=O)cc1`: -1.42%; for `O=C(CSc1n[nH]c(=O)[nH]c1=O)c1ccccc1`: 51.6%.
Then `COc1ccc(NC(=S)NC2CCCCC2)c(OC)c1`, with 4.99%.
In the case of `CCOc1ccccc1C(=O)N1CCN=C1SCc1cccnc1`, the inhibition is 10.2%.
Then `O=C(c1ccco1)N1CCN(S(=O)(=O)c2ccc(Cl)s2)CC1`, with -11.2%; and `O=C(c1cc2ccccc2o1)N1CCN(S(=O)(=O)c2cccs2)CC1`, with 0.69%.
For `CCOC(=O)Cc1nnc(NC(=O)c2ccccc2OC)s1`, the inhibition is -7.9%.
As for `N#Cc1ccc(S(=O)(=O)N2CCCN(c3nc4ccc(Cl)cc4s3)CC2)cc1`, the inhibition was -8.22%.
Then `O=[N+]([O-])c1ccc(N2CCN(Cc3ccc(Br)o3)CC2)cc1`, with 2.93%.
The same measure for `Clc1ccc(N2CCN(Cc3ccc(Br)o3)CC2)cc1`: 0.17%; for `COc1ccc(N(CC(=O)N/N=C/c2ccco2)S(=O)(=O)c2ccccc2)cc1`: -4.51%; for `O=C(c1ccoc1)N1CCC(CO)(CCc2ccccc2)CC1`: -5.69%.
Then `O=C(COc1ccccc1[N+](=O)[O-])Nc1ccccc1N1CCCCC1`, with -4.5%; and `COC(=O)c1c(C)[nH]c(C(=O)/C=C/c2ccccc2Cl)c1C`, with 3.39%.

Values taken from PubChem BioAssay AID449762 (Southern Research Specialized Biocontainment Screening …, 2010).
